# Source: PubChem BioAssay AID624308 (National Center for Advancing Translational Sciences (NCATS), 2012)
# Results filed as inconclusive are left out. Activity calls are given as the source filed them. The call rests on the fitted dose curve; in most records, active means well fitted inhibition curve with a large enough effect; inconclusive means small, poorly fitted or top-dose-only effect; inactive means flat fitted curve, though single readings scatter.
# Biological target: Peptidyl-prolyl cis-trans isomerase NIMA-interacting 1 (Homo sapiens) (UniProt Q13526)
# Sequence (Q13526 whole entry, looked up): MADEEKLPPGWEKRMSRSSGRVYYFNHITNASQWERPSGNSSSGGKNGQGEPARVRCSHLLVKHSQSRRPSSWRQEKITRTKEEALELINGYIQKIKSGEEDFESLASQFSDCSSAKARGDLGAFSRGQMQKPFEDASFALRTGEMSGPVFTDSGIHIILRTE
# Assay: qHTS Assay to Find Inhibitors of Pin1: Hit Validation
# Settings: Pin1 FP peptide displacement, HiFluor488 probe; series mostly up to 57.5 µM
# From the text: The unique chemical properties of Pro allow for the adoption of two completely distinct amide bond conformations (cis and trans). Peptidyl-prolyl cis/trans isomerases (PPIases) are evolutionary conserved enzymes that catalyze cis/trans isomerization of peptidyl-prolyl peptide bonds. Distinct from all other PPIases such as cyclophilins and FK506-binding proteins (FKBPs), Pin1 binds a subset of phos.Ser/Thr-Pro-containing proteins using its protein-targeting WW domain and isomerizes only specific phos.Ser/Thr-Pro bonds, which cannot be effectively catalyzed by other known PPIases. Pin1-catalyzed conformational regulation can control a spectrum of activities of many key regulators in diverse cellular processes such as cell growth, genotoxic and other stress responses, immune response, germ cell development, neuronal differentiation and survival. Pin1 has emerged as a novel molecular timer that modulates its multiple targets at various steps of a given cellular process to synergistically control the amplitude and duration of a cellular response or process. Importantly, Pin1 is tightly regulated by multiple levels and its deregulation has an important role in a growing number of pathological conditions, including cancer, Alzheimer's disease, aging, asthma and microbial infection, providing a potentially new therapeutic option. The goal of this screen is to find small-molecule inhibitors of Pin1 using a fluorescence polarization competition assay. A HiFluor-488-labeled peptide binds to the active site of Pin1 and can be displaced by compounds. Compounds were screened as a concentration-titration series that ranged from 57 uM to 0.7 nM. This is the hit validation to test the hits identified in the primary screen. NIH Molecular Libraries Probe Production Network [MLPCN] NIH Chemical Genomics Center [NCGC] MLPCN Grant: R03 DA031663 PI Name: Dr. Kun Ping Lu, Beth Israel Deaconess Medical Center
# Pin1 (0.6 uM) was dispensed into black, solid 1536-well plates at 2 uL/well in 10 mM HEPES (pH 7.5), 10 mM NaCl, 0.01% Tween20, 1 mM DTT, and 1% glycerol. Then, 23 nL of compounds or DMSO were delivered to each well using a pin tool. Two uL of Pin1-1b-HiFluor488 peptide (10 mM HEPES (pH 7.5), 10 mM NaCl, 0.01% Tween20, 1 mM DTT, and 1% glycerol, 0.02 uM Pin1-1b-HiFluor488) was then dispensed, and plates were incubated at room temperature for 10 min. The plates were measured on a ViewLux plate reader for fluorescence polarization signal using a 480/20 nM nm excitation filter and 540/25 nM nm S and P emission filters with a 20 second exposure. The %Activity was determined from the corrected fluorescence polarization values. Unlabeled Pin1-1c peptide was used as a control (3.5 mM two-fold serial; 20 uM final concentration) along with a 1x (0.3 uM) and 0x (no-enzyme) Pin1 enzyme control to normalize %Activity of identified inhibitors; 0x enzyme values corresponded to 100%Activity (full inhibition), while 1x Pin1 enzyme values were used to normalize 0%Activity (no inhibition). Concentration-response curves were fitted to the signals arising from the resulting fluorescence polarization. The concentration-effect curves were then classified based on curve quality (r2), response magnitude and degree of measured activity, and compounds were subsequently categorized based on their curve class. […] Keywords: Peptidyl prolyl isomerase, Pin1, fluorescence polarization, MLSMR, MLPCN, NIH Roadmap, qHTS, NCGC
row,SMILES,Potency
1,O=S(=O)(Nc1cc(Sc2ncn[nH]2)c(O)c2ccccc12)c1ccccc1,inactive
2,CC(=O)Nc1ccc(Nc2c3c4c(cccc4n(C)c2=O)C(=O)c2ccccc2-3)cc1,3.38 µM (active)
3,COc1cccc2c1C(=O)c1c(O)c3c(c(O)c1C2=O)C[C@](O)(C(C)=O)C[C@H]3O[C@@H]1C[C@@H](N)[C@@H](O)[C@@H](C)O1,inactive
4,CCCCCC(=O)Nc1cc(S(=O)(=O)O)cc2cc(S(=O)(=O)O)cc(O)c12,1.69 µM (active)
5,COc1ccccc1Nc1ccc2c(O)cc(S(=O)(=O)O)cc2c1,1.2 µM (active)
6,O=S(=O)(O)c1ccc(O)c2cc(Nc3ccccc3)ccc12,1.69 µM (active)
7,O=C1c2ccccc2C(=O)c2c(O)c(O)cc(O)c21,26.9 µM (active)
8,COc1ccc(S(=O)(=O)Nc2cc(Sc3ncn[nH]3)c(O)c3ccccc23)cc1,inactive
9,Cc1ccc2nc(-c3ccc(N=Nc4cc(S(=O)(=O)O)c5ccccc5c4O)cc3)sc2c1S(=O)(=O)O,3.01 µM (active)
10,O=S(=O)(O)c1cc(O)c2cc(Nc3ccccc3)ccc2c1,10.7 µM (active)
